This note sets out measurements from PubChem BioAssay (NCATS).

Where “and” joins values, the source holds several entries; their conditions need not be identical. Equal entries are not always repeated. Results filed as inconclusive are left out. Some compounds were tested as several samples or in several runs, with calls that do not always agree. Calls of active or inactive are those of the source. Unless noted, calls follow the shape of the dose curve; as a rule, active = well fitted curve in the direction sought with a large enough effect; inconclusive = small, poorly fitted or top-dose-only effect, or another doubt; inactive = no such curve, though single readings can be large; an effect the other way counts as inactive or inconclusive.

Test [1] addresses Calcium and integrin-binding protein 1 (Homo sapiens) (UniProt Q99828). Put plainly: Primary qHTS for Identification of Calcium Integrin Binding Protein 1 (CIB1) Competitor (AID 1508620).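 Also: GST tagged CIB1 binding a fluorescein labelled alphaIIb integrin peptide tracer; top concentration of the series differs between compounds; % is scaled to controls: 0 for no effect and ±100 for the full control effect.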 The method in brief: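 CIB1-GST (1 uM final) and compound incubated 15 min at room temperature before adding FITC-alphaIIb peptide tracer (100 nM final). Competition for binding read by fluorescence polarization (ex 480, em 540) after another 15 min at room temperature.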

Test [2] in a line: Primary qHTS for small molecule stabilizers of the endoplasmic reticulum resident proteome: Secreted ER Calcium Modulated Protein (SERCaMP) assay (AID 1508630). Also: % is scaled to controls: 0 for no effect and ±100 for the full control effect. The method in brief:
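GLuc-SERCaMP-expressing SH-SY5Y cells, pretreated 16 h with compound, are challenged with thapsigargin to empty ER calcium stores; after 4 h, coelenterazine is added directly to the medium and luminescence is imaged.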

Test [3] in a line: A High-Content qHTS Against Drug Library for the Identification of Small Molecules that Inhibit DYT1 Early Onset Primary Dystonia-Associated Cell Pathology (AID 1645839; calls by dose curve; also: potency is read from the fitted curve at half-maximal effect). The method in brief:
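In this high-content image screen, delE TorsinA mislocalization in inducible Flp-In 293 cells is scored as %pathology, with cell count serving as the counterscreen. Compound exposure lasts 48 h under tetracycline induction in reduced-serum medium.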

The target of test [4] is Cytochrome P450 2D6 (Homo sapiens) (UniProt P10635). Put plainly: Cytochrome P450 family 2 subfamily D member 6 (CYP2D6) small molecule antagonists: luciferase biochemical (cell-free) qHTS assay (AID 1645840; active = well fitted curve in the direction sought with a large enough effect in the repeat runs; an effect the other way counts as inactive or inconclusive; also: nearly all actives have a fitted effect of over 55% in size; also: potency is read from the fitted curve at half-maximal effect; as to activity change, negative = inhibition: % is scaled to controls: 0 for no effect and ±100 for the full control effect). The essentials: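 P450-Glo luminescent screen: recombinant CYP2D6 enzyme–proluciferin substrate mix preincubated with compound 10 min at room temperature, then NADPH regeneration added for 1 h at room temperature. Detection reagent added for 20 min; luciferin light read as relative luminescence units.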

Test [5] concerns the target Cytochrome P450 2C9 (Homo sapiens) (UniProt P11712). Put plainly: Cytochrome P450 family 2 subfamily C member 9 (CYP2C9) small molecule antagonists: luciferase biochemical (cell-free) qHTS assay (AID 1645842; active = well fitted curve in the direction sought with a large enough effect in the repeat runs; an effect the other way counts as inactive or inconclusive; also: nearly all actives have a fitted effect of over 55% in size; also: potency is read from the fitted curve at half-maximal effect; as to activity change, negative = inhibition: % is scaled to controls: 0 for no effect and ±100 for the full control effect). The essentials:
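Luminescence, after 20 min with luciferin detection reagent, reflected CYP2C9 turnover during a 1 h NADPH-driven reaction at 37C. Enzyme-substrate mix contained 0.4% bovine serum albumin and was preincubated with compound 10 min at room temperature.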

Test [6] in a line: Primary qHTS for inhibitors of nuclear receptor binding SET domain protein 2 (NSD2) in an isogenic RCH-ACV NSD2 p.E1099K mutant (9B) (AID 1645876). Also: nearly all actives have a fitted effect of over 70% in size. Also: potency is read from the fitted curve at half-maximal effect.
Test [7] in a line: Primary qHTS for inhibitors of nuclear receptor binding SET domain protein 2 (NSD2) in an RCH-ACV wild type WT cells (2C) (AID 1645877). Also: nearly all actives have a fitted effect of over 70% in size. Also: potency is read from the fitted curve at half-maximal effect.
Test [8] addresses Catechol O-methyltransferase (Homo sapiens) (UniProt P21964). Put plainly: Confirmatory Screen for Target Class Profiling of Small Molecule Inhibitors of Methyltransferases (AID 1745852). Conditions: MTase-Glo luminescence, SAH detection, recombinant enzyme; measured here: COMT max response; stronger effect = lower value.
In test [9] the target is Guanidinoacetate N-methyltransferase (Homo sapiens) (UniProt Q14353). The test is described as above. To be noted: MTase-Glo luminescence, SAH detection, recombinant enzyme; activity change, negative = inhibition: at 57.3 µM (top of the series).

Cytochrome P450 2C9 (Homo sapiens), sequence (P11712 whole entry, looked up): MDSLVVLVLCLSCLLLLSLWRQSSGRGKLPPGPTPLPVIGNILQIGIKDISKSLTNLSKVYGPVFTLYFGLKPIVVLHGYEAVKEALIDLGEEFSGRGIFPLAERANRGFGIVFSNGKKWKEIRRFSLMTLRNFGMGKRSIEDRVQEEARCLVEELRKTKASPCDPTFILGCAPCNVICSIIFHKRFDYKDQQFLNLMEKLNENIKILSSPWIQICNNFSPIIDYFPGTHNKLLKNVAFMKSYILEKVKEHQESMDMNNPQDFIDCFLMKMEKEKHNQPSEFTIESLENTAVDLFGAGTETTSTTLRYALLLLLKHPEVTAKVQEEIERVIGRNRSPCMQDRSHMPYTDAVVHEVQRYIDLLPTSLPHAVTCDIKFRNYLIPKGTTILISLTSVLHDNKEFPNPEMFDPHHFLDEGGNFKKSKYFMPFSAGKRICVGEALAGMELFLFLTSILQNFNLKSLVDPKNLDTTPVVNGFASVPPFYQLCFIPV
Calcium and integrin-binding protein 1 (Homo sapiens), sequence (Q99828 whole entry, looked up): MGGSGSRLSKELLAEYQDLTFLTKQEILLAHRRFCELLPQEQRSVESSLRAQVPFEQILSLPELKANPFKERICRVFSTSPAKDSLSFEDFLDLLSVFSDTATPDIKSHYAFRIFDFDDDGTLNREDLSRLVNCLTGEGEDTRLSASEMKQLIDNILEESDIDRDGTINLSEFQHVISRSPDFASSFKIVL
Cytochrome P450 2D6 (Homo sapiens), sequence (P10635 whole entry, looked up): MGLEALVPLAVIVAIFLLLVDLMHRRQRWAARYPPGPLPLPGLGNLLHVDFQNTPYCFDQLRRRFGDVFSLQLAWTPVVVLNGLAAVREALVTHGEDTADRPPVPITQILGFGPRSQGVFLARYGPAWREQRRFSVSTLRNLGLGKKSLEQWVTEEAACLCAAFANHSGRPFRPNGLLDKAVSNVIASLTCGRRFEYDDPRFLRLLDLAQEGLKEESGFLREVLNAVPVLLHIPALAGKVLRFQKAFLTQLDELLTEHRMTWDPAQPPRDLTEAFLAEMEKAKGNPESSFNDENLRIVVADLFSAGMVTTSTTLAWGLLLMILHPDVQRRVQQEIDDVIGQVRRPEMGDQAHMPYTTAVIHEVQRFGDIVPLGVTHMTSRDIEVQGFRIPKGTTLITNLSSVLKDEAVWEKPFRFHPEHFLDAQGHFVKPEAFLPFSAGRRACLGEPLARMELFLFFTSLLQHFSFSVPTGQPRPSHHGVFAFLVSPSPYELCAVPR
Catechol O-methyltransferase (Homo sapiens), sequence (P21964 whole entry, looked up): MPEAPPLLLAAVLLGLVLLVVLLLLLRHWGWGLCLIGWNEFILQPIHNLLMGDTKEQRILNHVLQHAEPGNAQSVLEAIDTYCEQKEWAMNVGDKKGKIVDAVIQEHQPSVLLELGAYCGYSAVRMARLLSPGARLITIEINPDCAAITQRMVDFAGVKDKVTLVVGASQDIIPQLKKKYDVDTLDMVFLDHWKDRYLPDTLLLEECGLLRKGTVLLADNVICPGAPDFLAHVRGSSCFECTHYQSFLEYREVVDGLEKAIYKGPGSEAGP

Turning to `Nc1[nH]c(=O)ncc1F`, the outcome in [1] is “inactive”. Further, the Potency entry in [2], in [3], in test [4], in test [5], in test [6] and in test [7] was “inactive” in each case.

On to `CC(C)OC(=O)OCOP(=O)(CO[C@H](C)Cn1cnc2c(N)ncnc21)OCOC(=O)OC(C)C`, for which, in test [1], the outcome is “inactive”. For the same compound, the Potency result in test [2], in test [3], in test [5], in test [6] and in test [7] was “inactive” throughout.

Turning to `NS(=O)(=O)c1cc2c(cc1Cl)NC(C(Cl)Cl)NS2(=O)=O` (centres undefined), the outcome in test [1] was “inactive”. Also, the Potency result in test [2], in test [3], in test [5], in [6] and in [7] was “inactive” in each case.

For the compound `N[C@@H](C(=O)N[C@@H]1C(=O)N2C(C(=O)O)=C(Cl)CS[C@H]12)c1ccccc1`, in test [1], the outcome was “inactive”. Besides, in test [2], the Potency entry was “inactive”. The % pathology change, negative = correction in [3] is 10.3% [at 9.22 µM] (inactive). In addition, the results for the activity change, negative = inhibition in test [4] and in [5] were 16.7% [at 11.5 µM] (inactive) and 11.4% [at 11.5 µM] (inactive), respectively. Also, the outcome in test [6] is “inactive [at 9.23 µM]”. The activity change, negative = cell killing in [7] was -2.72% [at 9.23 µM] (inactive).

Turning to `CC(C)Cn1cnc2c(N)nc3ccccc3c21`, in test [1], the outcome is “inactive”. Moreover, the Potency result in [2], in test [3], in test [5], in test [6] and in test [7] was “inactive” throughout.

Turning to `COc1cc2c(Nc3ccc(Br)cc3F)ncnc2cc1OCC1CCN(C)CC1`, in test [1], the outcome was “inactive”. The Potency entry in test [2], in test [3], in test [4] and in [5] was “inactive” in each case. Further, the Potency entry was “inactive and 3.65 µM (active) and 13.2 µM (active)” in test [6]; 5.15 µM (active) and 16.6 µM (active) in test [7]. For the same compound, the activity in [8] was -17.2%. Moreover, in test [9], the activity change, negative = inhibition is -2.94%.

On to `CC(N)C12CC3CC(CC(C3)C1)C2` (centres undefined), for which, in test [1], the outcome is “inactive”. For the same compound, the Potency entry in [2], in test [3], in test [4], in [5], in test [6] and in [7] was “inactive” each time.

As for `CC(C)C[C@H](NC(=O)[C@H](CCc1ccccc1)NC(=O)CN1CCOCC1)C(=O)N[C@@H](Cc1ccccc1)C(=O)N[C@@H](CC(C)C)C(=O)[C@@]1(C)CO1`, in test [1], the outcome was “inactive”. Moreover, the Potency entry in [2], in [3], in test [4] and in test [5] was “inactive” each time. In addition, the Potency in test [6] was 7.5 nM (active) and 10.5 nM (active); in test [7], 6 nM (active) and 5.3 nM (active).

As for `CCOC(=O)[C@H](CCc1ccccc1)N[C@H]1CS[C@H](c2cccs2)CN(CC(=O)O)C1=O`, the outcome in test [1] was “inactive”. Further, the Potency entry in test [2], in [3], in test [4], in test [5], in [6] and in test [7] was “inactive” in each case.

Turning to `CC[C@H](NC(C)C)[C@H](O)c1ccc(O)c2[nH]c(=O)ccc12`, the outcome in test [1] is “inactive”. The Potency entry in test [2], in [3], in test [5], in test [6] and in [7] was “inactive” in each case.

Regarding `CCOC(=O)c1ccc(C#Cc2ccc3c(c2)C(C)(C)CCS3)nc1`, the outcome in test [1] was “inactive”. The Potency entry in test [2], in test [3], in test [4], in test [5], in test [6] and in test [7] was “inactive” throughout.

Turning to `COc1cnc(NS(=O)(=O)c2ccc(N)cc2)nc1`, the outcome in [1] was “inactive”. Besides, the Potency result in test [2], in [3], in [5], in [6] and in test [7] was “inactive” in each case.

For `CN1CCN(c2c(F)cc3c(=O)c(C(=O)O)cn4c3c2OCN4C)CC1`, the outcome in test [1] is “inactive”. In addition, the Potency result in [2], in [3] and in [5] was “inactive” in each case.

In the case of `NNC(=O)c1ccncc1`, the outcome in test [1] was “inactive”. Moreover, the Potency entry in test [2], in test [3], in test [4], in [5], in test [6] and in test [7] was “inactive” throughout.

Take `CN(Cc1cc(Br)cc(Br)c1N)C1CCCCC1`: in [1], the outcome was “inactive”. Further, the Potency entry in test [2], in test [3], in test [6] and in [7] was “inactive” in each case. In addition, the Potency in [4] is 0.0195 µM (active).

As for `CC(C)C1CCC(C(=O)N[C@H](Cc2ccccc2)C(=O)O)CC1` (some centres undefined), the outcome in test [1] was “inactive”. Also, the Potency entry in test [2], in test [3], in test [4], in [6] and in test [7] was “inactive” in each case.

Take `CC(C(=O)O)c1ccc2c(c1)CC(=O)c1ccccc1S2` (centres undefined): in test [1], the outcome was “inactive”. The Potency entry in [2], in [3], in test [5], in test [6] and in test [7] was “inactive” throughout.

Turning to `C[C@@H]1CN(c2c(F)c(N)c3c(=O)c(C(=O)O)cn(C4CC4)c3c2F)C[C@H](C)N1`, the outcome in [1] was “inactive”. Besides, the Potency entry in test [2], in test [3], in test [4], in [5], in test [6] and in test [7] was “inactive” in each case.

As to `CC(=O)[C@H]1CC[C@H]2[C@@H]3CC=C4C[C@@H](O)CC[C@]4(C)[C@H]3CC[C@]12C`, in test [1], the outcome is “inactive”. Further, the Potency result in [2], in test [3], in [4], in test [5], in [6] and in test [7] was “inactive” throughout.

Regarding `CCn1cc(C(=O)O)c(=O)c2cc(F)c(N3CCNCC3)cc21`, in [1], the outcome was “inactive”. Moreover, the Potency result in [2], in test [3], in test [4], in test [5], in test [6] and in test [7] was “inactive” throughout.

In the case of `CC(C)(C#N)c1cc(Cn2cncn2)cc(C(C)(C)C#N)c1`, in [1], the outcome was “inactive”. Also, the Potency entry in [2], in test [3], in test [4], in test [6] and in [7] was “inactive” in each case. Also, the Potency in test [5] was 6.17 µM (active).

`C[C@@H](CN1CC(=O)NC(=O)C1)N1CC(=O)NC(=O)C1`: the outcome in [1] was “inactive”. The Potency entry in [2], in test [3] and in test [5] was “inactive” throughout. Moreover, the Potency in test [6] is 16.8 µM (active) and 5.25 µM (active); in test [7] it was 8.33 µM (active).

For `CCCCc1oc2ccc(NS(C)(=O)=O)cc2c1C(=O)c1ccc(OCCCN(CCCC)CCCC)cc1`, the outcome in test [1] is “inactive”. Moreover, the Potency entry in [2] was “inactive”. Moreover, the Potency in test [3] is 5.01 µM (active); in [5], 12.3 µM (active) and 12 µM (active); in test [6], 2.99 µM (active) and 11.5 µM (active) and 5.9 µM (active); in [7], 2.99 µM (active) and 9.16 µM (active) and 6.61 µM (active).

Take `Cc1noc(NS(=O)(=O)c2ccc(N)cc2)c1C`: the outcome in test [1] is “inactive”. Also, the Potency result in test [3], in [4] and in test [5] was “inactive” in each case.
